# Results: PubChem BioAssay AID2221 (Broad Institute, 2009)
# Screen size: about 290,000 compounds; about 2,200 (0.76%) were called active. No stated cut-off is given here; in the data, active means inhibition above about 30%; inconclusive means no clear call, values can overlap the other calls; inactive means below that. The list comes from a sample in which actives are over-represented; it also holds similar structures and randomly drawn compounds.
# Biological target: Protein RecA (Mycobacterium tuberculosis (strain ATCC 25618 / H37Rv)) (UniProt P9WHJ3)
# Experiment: Mtb RecA intein splicing inhibitors, primary screen, biochemical, fluorescence, HTS (AID 2221);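 further: 0% = vehicle wells and 100% = reference inhibitor control wells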
# Settings: cell-free RecA intein splicing, hits give high values, concentration not given here
# Chain of Protein RecA (Mycobacterium tuberculosis (strain ATCC 25618 / H37Rv)) (P9WHJ3 whole entry, looked up): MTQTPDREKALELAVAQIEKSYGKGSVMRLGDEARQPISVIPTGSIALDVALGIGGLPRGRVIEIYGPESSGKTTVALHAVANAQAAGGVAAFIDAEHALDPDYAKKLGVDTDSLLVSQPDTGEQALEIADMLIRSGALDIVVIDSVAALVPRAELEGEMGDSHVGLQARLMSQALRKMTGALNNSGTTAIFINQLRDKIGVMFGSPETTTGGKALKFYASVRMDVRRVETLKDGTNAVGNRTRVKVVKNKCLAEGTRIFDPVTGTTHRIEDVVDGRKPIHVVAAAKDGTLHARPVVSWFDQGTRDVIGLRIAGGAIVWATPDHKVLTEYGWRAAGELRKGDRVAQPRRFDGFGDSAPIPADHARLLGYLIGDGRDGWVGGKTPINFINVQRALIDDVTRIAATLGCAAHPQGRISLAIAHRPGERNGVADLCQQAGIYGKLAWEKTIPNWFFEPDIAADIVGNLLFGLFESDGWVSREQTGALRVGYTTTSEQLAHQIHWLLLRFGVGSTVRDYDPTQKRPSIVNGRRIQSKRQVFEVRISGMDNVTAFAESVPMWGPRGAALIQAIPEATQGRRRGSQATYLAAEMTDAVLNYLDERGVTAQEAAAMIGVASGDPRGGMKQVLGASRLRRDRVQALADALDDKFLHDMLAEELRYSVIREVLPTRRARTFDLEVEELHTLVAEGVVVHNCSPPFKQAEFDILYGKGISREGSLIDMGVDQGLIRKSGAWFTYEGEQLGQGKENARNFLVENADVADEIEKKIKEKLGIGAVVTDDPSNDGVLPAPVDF
row,SMILES,inhibition
1,Cc1ccc(SC(CC(=O)c2ccc(C(C)(C)C)cc2)C(=O)O)cc1 (stereo not drawn),8.11% (inactive)
2,Cc1ccc(C(=O)COC(=O)CCN2C(=O)C3C4CC(C(Br)C4Br)C3C2=O)cc1 (stereo not drawn),1.16% (inactive)
3,O=C(Cc1c[nH]c2ccccc12)OCCOC(=O)Cc1c[nH]c2ccccc12,1.52% (inactive)
4,O=C1N[C@H](Cc2ccccc2)C(=O)N[C@H]1Cc1cn(S(=O)(=O)c2ccccc2)c2ccccc12,2.29% (inactive)
5,Cc1cccc(NC(=O)c2nc(S(=O)(=O)Cc3ccccc3)ncc2Cl)c1,78% (active)
6,Cc1ccc(Nc2ccc(C(N)=O)cc2[N+](=O)[O-])cc1,2.38% (inactive)
7,CC(OC(=O)c1ccccc1OCc1ccc(Cl)cc1)C(N)=O (stereo not drawn),-4.29% (inactive)
8,COc1ccc(CN(C)C(=O)CC(c2ccccc2)c2ccccc2)cc1,12% (inactive)
9,CCC(c1nnnn1Cc1ccco1)N(CCc1ccccc1)Cc1cc2ccc(OC)cc2[nH]c1=O (stereo not drawn),16.5% (inactive)
10,O=C(Cc1cc(=O)[nH][nH]1)N/N=C/c1ccccc1[N+](=O)[O-],86.9% (active)
11,Cc1nn(-c2ccccc2)c2c1C(c1ccc(F)cc1)C(C#N)=C(N)O2 (stereo not drawn),43.3% (active)
12,CSc1ccc(S(=O)(=O)NCC(=O)OCC(=O)NC2(C#N)CCCCC2)cc1[N+](=O)[O-],1.65% (inactive)
13,CCOCC(=O)NCc1ccc2c(c1)cc(C)n2C,30.1% (active)
14,O=C(CCc1nnc(CCCCc2ccccc2)o1)NC(c1cccnc1)C(F)(F)F (stereo not drawn),-3.54% (inactive)
15,COc1ccc(C(=O)NC(=S)NNC(=O)CCc2ccccc2)cc1,34.5% (active)
16,CC1CC(C)(C)CC2(C1)NC(=O)N(CC(=O)Nc1nccs1)C2=O (stereo not drawn),-1.2% (inactive)
17,O=C(Cc1ccccc1F)NC1CCSc2ccccc21 (stereo not drawn),-0.276% (inactive)
18,Cc1ccc(CC2C(=O)N(c3ccc(F)cc3)C(=O)C2C)cc1 (stereo not drawn),-0.367% (inactive)
19,COc1ccc(/C=C2/C(=O)N(c3ccccc3)N=C2C)c(OC)c1,70% (active)
20,CC12CCC(C(=O)N(c3cccc(Cl)c3)C1=O)C2(C)C (stereo not drawn),2.02% (inactive)

row,SMILES,inhibition
1,CCCc1cc(=O)oc2c(C)c(OCC(=O)Nc3ccccn3)ccc12,0.212% (inactive)
2,Cc1onc(-c2c(Cl)cccc2Cl)c1C(=O)c1c[nH]c(C(=O)NC2CC2)c1,5.76% (inactive)
3,CCOC(=O)N1CCC(c2cc(=O)n(-c3ccccc3)[nH]2)CC1,95.5% (active)
4,Cc1ccc(Nc2nc(CSc3nnc(-c4ccncc4)n3-c3ccccc3C)cs2)cc1,16.7% (inactive)
5,CCc1cccc(NC(=O)CCC(=O)O)c1,-2.03% (inactive)
6,CCOC(=O)c1nc(Nc2ccc(C(=O)OC)cc2)c2ccccc2n1,-6.39% (inactive)
7,Cc1ccc(S(=O)(=O)N(Cc2cccc([N+](=O)[O-])c2)C(=O)N2CCN(C)CC2)cc1,1.46% (inactive)
8,Cc1cc(C)c(C)c(S(=O)(=O)N[C@@H](C)C(=O)OC(C)C(=O)NC(N)=O)c1C (stereo partly drawn),-2.04% (inactive)
9,COc1ccc2cc1Oc1ccc(cc1)C[C@H]1c3cc(c(OC)cc3CCN1C)Oc1c(O)c(OC)cc3c1[C@H](C2)N(C)CC3,-4.49% (inactive)
10,CN(c1ccc(OCC(=O)O)cc1)S(=O)(=O)c1ccc2ccccc2c1,1.36% (inactive)
11,O=C(NCCCn1ccnc1)c1cc(Br)c(Br)s1,-6.96% (inactive)
12,CCOC(=O)C1=C(CC)OC(N)=C(C#N)C1c1ccc(F)cc1F (stereo not drawn),-3.52% (inactive)
13,Cc1cccc(NC(=O)NC(=S)NC(=O)c2ccccc2)c1,1.58% (inactive)
14,O=C(Nc1ncccc1O)c1ccc(S(=O)(=O)N2CCCCCC2)cc1,-0.935% (inactive)
15,C[C@]12C=CC(=O)C=C1CC[C@@H]1[C@@H]2C(=O)C[C@@]2(C)[C@H]1CC[C@]2(O)C(=O)CO,1.39% (inactive)
16,O=C(Nc1ccc(F)cc1)C(=O)c1cn(CC(=O)N2CCOCC2)c2ccccc12,-4.57% (inactive)
17,Cc1nn(CC(=O)NC2CCCCC2)c(=O)c2cccn12,-1.92% (inactive)
18,Cc1nc2ccccc2nc1N/N=C/c1ccc(O)cc1O,32% (active)
19,COc1ccc(-c2ccc(Nc3ccc(S(=O)(=O)N4CCCC4)cc3)nn2)cc1OC,-1.08% (inactive)
20,O=C(c1ccc(Cl)cc1)n1cnc2ccccc21,48.8% (active)

row,SMILES,inhibition
1,COc1cccc(CCNC(=O)c2cccc(NC(=O)C3=C(C)OCCS3)c2)c1,-0.654% (inactive)
2,COc1ccccc1C(=O)NNC(=O)CCN1C(=O)/C(=C\c2ccccc2)SC1=S,1.3% (inactive)
3,Oc1c(Cl)cc(Cl)c(Cl)c1Cc1c(O)c(Cl)cc(Cl)c1Cl,43.2% (active)
4,COc1ccc(NC(=O)c2cc(-c3cc(OC)c(OC)c(OC)c3)nc3ccccc23)c(OC)c1,10.4% (inactive)
5,CC1=NN(c2ccccc2)C(=O)C1C(=O)c1ccc([N+](=O)[O-])cc1 (stereo not drawn),5.51% (inactive)
6,CCc1ccc(C2C(C#N)=C(N)Oc3n[nH]c(CC(=O)OC)c32)cc1 (stereo not drawn),63.8% (active)
7,Cc1ccc(-c2noc(C3CCCN(C(=O)c4cccc(Cl)c4)C3)n2)o1 (stereo not drawn),1.61% (inactive)
8,O=C(O)c1cccc(S(=O)(=O)Nc2ccc(O)cc2Sc2nc3ccccc3s2)c1,-3.82% (inactive)
9,Cc1[nH]n(-c2cccc(Cl)c2)c(=O)c1-c1ccc(Cl)cc1,8.51% (inactive)
10,CCN(CC)CCNC(=O)c1sc2ncn(CC(=O)Nc3ccc(C)c(Cl)c3)c(=O)c2c1C,-0.641% (inactive)
11,CCN1CCC2(CC1)N=C(c1ccc(F)cc1)C(=S)N2C(=O)c1ccc(C)cc1,1.27% (inactive)
12,Cc1c(-c2ccccc2)nc(N)c(C#N)c1-c1cccs1,-1.05% (inactive)
13,Cc1ccsc1/C=N/NC(=O)Cc1cc(=O)[nH][nH]1,93.6% (active)
14,COC(=O)C(C)n1cnc2c(nnn2-c2ccc(F)cc2)c1=O (stereo not drawn),-1.59% (inactive)
15,Cc1ccc(SCCSc2ncccn2)cc1,-1.76% (inactive)
16,N#Cc1nc(N)nc(N(c2ccccc2)c2ccccc2)n1,37.4% (active)
17,Cc1nc2ccccn2c(=O)c1NC(=O)c1cccs1,-0.75% (inactive)
18,Cc1ccc(Sc2cc(N3CCOCC3)nc(-c3ccccc3)n2)cc1,-0.766% (inactive)
